{"source": "the supplement of paper PMC10849652", "note": "The full data set covers some 8,800 targets. This sample favours those with a hit. About 0.5% of all pairs of compound and target were hits. Values without a mark were called inactive."}
{"compound": "C1=CC=C(C=C1)[C@H](COC2=CC3=C(C=C2)NC(=O)N3)NC(=O)C4=CC=CN(C4=O)CC5=CC(=C(C=C5)F)F", "assay": "log2 fold change, soluble protein after heating vs DMSO (PISA); higher = thermal stabilisation; K562 lysate, 10 uM; active = over 0.2 and 3.5 SD of the protein, either way, in both replicates (recomputed)", "how_it_was_run": "(§1)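 K562 pellets were dounce-homogenised in PBS pH 7.4 containing 1 mM MgCl2, and the crude extract, at 1 mg/mL protein, was exposed to 10 μM compound for 30 min. Aliquots were heated for 3 min across 48°C-58°C, pooled, brought to 0.5% NP-40 at 4°C and spun at 21,000xg for 90 min, with the supernatant taken as soluble protein. TMTpro 16plex LC-MS/MS with equalised channel sums quantified that protein. Values are log-two fold changes in thermal stability relative to solvent controls, taken from duplicates.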"}
{"target": "TCF20 (UniProt Q9UGU0)", "log2 fold change": 0.022}
{"target": "TFAP4 (UniProt Q01664)", "sequence (Q01664 whole entry, looked up)": "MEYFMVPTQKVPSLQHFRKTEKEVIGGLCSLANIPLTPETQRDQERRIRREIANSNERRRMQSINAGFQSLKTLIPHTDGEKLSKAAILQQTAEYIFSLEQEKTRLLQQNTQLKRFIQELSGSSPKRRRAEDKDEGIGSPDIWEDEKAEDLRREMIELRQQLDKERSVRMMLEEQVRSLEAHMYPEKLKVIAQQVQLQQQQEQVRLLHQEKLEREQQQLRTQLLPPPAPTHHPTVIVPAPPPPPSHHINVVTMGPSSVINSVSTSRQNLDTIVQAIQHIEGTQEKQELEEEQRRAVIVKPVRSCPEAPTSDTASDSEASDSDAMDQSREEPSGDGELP", "log2 fold change": 0.018}
{"target": "TMEM167B (UniProt Q9NRX6)", "sequence (Q9NRX6 whole entry, looked up)": "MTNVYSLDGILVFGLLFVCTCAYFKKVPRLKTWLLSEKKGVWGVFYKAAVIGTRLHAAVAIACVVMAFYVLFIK", "log2 fold change": 0.021}
{"target": "TPD52L2 isoform 3 (UniProt O43399)", "log2 fold change": -0.058}
{"target": "TENM4 (UniProt Q6N022)", "log2 fold change": -0.057}
{"target": "TASP1 (UniProt Q9H6P5)", "sequence (Q9H6P5 whole entry, looked up)": "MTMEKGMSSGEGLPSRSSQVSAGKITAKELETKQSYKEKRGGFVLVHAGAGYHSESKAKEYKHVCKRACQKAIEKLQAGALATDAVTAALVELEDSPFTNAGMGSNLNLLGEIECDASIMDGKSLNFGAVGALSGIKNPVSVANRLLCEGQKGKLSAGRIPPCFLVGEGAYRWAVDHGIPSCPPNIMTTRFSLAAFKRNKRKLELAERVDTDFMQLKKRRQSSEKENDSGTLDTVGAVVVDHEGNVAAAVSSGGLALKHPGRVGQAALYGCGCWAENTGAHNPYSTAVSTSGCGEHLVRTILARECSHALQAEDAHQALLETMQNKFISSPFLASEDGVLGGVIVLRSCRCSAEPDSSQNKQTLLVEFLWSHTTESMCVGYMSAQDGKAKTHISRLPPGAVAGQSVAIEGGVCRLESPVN", "log2 fold change": 0.027}
{"target": "TUBB4A (UniProt P04350)", "sequence (P04350 whole entry, looked up)": "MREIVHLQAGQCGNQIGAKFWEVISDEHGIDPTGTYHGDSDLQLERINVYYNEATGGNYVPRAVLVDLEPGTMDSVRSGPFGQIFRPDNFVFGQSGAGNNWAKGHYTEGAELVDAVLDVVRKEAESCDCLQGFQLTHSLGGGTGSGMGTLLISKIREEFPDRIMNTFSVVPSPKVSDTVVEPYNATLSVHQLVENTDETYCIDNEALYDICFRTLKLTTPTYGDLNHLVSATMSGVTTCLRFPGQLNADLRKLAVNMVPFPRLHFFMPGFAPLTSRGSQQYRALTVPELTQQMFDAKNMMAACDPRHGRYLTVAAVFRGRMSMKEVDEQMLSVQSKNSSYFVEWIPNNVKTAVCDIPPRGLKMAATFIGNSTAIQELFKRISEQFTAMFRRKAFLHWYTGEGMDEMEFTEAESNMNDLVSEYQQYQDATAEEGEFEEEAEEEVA", "log2 fold change": 0.015}
{"target": "TUBA4A (UniProt C9JQ00)", "log2 fold change": -0.111}
{"target": "TRPM4 (UniProt Q8TD43)", "sequence (Q8TD43 whole entry, looked up)": "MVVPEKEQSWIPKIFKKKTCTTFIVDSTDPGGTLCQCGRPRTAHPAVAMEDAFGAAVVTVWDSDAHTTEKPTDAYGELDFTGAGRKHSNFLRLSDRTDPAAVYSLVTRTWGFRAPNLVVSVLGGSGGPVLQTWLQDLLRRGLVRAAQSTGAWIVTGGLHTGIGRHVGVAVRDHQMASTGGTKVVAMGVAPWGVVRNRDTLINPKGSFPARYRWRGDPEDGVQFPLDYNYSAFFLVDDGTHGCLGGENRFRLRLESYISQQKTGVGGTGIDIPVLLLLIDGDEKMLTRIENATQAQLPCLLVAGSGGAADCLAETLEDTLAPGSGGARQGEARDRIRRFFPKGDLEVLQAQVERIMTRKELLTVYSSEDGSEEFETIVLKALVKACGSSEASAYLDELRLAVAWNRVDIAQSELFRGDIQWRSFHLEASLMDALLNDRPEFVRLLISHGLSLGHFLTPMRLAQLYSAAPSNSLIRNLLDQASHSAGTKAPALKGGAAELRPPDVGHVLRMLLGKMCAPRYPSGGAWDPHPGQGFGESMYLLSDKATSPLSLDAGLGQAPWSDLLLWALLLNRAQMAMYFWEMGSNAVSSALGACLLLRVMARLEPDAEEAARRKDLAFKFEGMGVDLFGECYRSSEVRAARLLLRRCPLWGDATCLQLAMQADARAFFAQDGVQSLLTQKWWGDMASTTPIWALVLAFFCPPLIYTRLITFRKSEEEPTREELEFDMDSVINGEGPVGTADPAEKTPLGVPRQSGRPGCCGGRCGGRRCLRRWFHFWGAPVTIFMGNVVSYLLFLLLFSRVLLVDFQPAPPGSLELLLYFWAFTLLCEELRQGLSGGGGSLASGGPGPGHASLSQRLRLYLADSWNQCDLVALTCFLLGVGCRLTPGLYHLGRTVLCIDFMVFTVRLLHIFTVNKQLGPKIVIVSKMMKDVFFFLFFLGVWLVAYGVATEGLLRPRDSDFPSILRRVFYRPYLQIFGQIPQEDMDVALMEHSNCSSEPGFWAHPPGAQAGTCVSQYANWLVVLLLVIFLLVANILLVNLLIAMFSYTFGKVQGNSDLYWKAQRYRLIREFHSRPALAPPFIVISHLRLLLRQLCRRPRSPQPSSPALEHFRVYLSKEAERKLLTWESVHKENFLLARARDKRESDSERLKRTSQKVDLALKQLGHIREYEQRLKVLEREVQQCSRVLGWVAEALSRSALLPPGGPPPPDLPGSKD", "log2 fold change": -0.074}
{"target": "TNIK isoform 5 (UniProt Q9UKE5)", "sequence (Q9UKE5 whole entry, looked up)": "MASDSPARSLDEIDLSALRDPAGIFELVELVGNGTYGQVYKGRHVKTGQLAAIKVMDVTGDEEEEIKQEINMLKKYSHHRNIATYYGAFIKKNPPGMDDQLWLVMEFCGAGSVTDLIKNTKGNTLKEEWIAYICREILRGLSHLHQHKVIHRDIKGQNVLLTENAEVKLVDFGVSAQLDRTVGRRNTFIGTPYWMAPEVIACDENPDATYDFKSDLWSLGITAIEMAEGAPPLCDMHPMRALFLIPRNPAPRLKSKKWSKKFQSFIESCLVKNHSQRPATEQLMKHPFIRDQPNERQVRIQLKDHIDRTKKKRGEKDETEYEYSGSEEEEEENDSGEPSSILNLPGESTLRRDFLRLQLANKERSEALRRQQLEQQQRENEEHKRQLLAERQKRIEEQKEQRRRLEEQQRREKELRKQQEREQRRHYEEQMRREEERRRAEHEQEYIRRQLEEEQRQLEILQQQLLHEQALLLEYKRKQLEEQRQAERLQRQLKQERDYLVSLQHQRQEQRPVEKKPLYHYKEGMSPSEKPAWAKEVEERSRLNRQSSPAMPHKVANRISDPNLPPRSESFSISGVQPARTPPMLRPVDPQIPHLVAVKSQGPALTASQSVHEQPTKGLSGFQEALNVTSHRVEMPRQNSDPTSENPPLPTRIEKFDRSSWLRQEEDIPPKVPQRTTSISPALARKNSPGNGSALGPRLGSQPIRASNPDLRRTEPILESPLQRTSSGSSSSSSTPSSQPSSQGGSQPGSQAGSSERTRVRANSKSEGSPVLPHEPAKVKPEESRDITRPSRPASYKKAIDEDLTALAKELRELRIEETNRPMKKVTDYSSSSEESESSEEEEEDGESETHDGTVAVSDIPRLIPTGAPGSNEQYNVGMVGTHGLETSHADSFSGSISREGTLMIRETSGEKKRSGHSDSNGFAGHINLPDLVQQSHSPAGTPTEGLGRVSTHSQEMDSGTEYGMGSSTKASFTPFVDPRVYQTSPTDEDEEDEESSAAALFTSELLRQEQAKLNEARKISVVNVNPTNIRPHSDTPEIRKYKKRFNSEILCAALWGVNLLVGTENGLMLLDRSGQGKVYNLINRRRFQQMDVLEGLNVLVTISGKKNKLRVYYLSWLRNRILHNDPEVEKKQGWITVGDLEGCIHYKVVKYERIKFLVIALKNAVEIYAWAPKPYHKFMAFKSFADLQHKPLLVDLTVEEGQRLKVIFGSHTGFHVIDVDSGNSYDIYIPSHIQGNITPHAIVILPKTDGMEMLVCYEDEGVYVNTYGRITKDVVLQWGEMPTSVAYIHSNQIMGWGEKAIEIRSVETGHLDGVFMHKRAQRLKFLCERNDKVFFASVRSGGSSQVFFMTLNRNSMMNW", "log2 fold change": 0.008}
{"target": "TFPT (UniProt P0C1Z6)", "sequence (P0C1Z6 whole entry, looked up)": "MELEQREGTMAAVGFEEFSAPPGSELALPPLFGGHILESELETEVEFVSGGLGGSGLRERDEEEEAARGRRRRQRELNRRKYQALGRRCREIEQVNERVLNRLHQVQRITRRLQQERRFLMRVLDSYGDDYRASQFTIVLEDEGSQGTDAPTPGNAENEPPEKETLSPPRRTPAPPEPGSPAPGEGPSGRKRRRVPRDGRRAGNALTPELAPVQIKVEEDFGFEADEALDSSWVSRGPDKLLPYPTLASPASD", "log2 fold change": -0.176}
{"target": "TNFAIP3 (UniProt P21580)", "sequence (P21580 whole entry, looked up)": "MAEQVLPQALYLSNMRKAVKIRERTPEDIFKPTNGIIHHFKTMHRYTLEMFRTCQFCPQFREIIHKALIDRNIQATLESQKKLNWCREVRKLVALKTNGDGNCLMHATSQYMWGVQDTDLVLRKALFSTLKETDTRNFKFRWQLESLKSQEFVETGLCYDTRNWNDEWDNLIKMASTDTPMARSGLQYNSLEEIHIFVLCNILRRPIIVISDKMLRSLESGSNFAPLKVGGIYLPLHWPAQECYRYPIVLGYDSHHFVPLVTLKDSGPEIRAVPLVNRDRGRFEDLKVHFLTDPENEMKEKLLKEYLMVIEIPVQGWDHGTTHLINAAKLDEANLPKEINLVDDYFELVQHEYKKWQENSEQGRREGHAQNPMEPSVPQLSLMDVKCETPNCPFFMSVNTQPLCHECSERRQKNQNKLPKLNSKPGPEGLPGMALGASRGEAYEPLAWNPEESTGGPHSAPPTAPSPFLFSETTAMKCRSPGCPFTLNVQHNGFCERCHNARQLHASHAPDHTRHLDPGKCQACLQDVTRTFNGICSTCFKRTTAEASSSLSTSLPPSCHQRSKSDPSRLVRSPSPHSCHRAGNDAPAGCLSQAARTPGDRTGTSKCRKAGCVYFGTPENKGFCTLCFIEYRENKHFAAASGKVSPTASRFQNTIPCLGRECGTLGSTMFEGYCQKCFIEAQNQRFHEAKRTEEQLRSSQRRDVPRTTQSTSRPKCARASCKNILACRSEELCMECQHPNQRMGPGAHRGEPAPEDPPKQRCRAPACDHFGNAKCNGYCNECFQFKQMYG", "log2 fold change": 0.052}
{"target": "TMEM161B (UniProt Q8NDZ6)", "log2 fold change": -0.07}
{"target": "TM2D3 (UniProt Q9BRN9)", "log2 fold change": 0.023}
{"target": "TMSB4X (UniProt P62328)", "sequence (P62328 whole entry, looked up)": "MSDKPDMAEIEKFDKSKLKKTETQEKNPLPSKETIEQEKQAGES", "log2 fold change": "-0.935 (active)"}
{"target": "TUBB4A (UniProt M0QYM7)", "log2 fold change": -0.207}
{"target": "TLE3 isoform 5 (UniProt Q04726)", "log2 fold change": -0.061}
{"compound": "CC1=C(SC2=C1C(=N[C@H](C3=NN=C(N32)C)CC(=O)N)C4=CC=C(C=C4)Cl)C", "assay": "log2 fold change, soluble protein after heating vs DMSO (PISA); higher = thermal stabilisation; K562 lysate, 10 uM; active = over 0.2 and 3.5 SD of the protein, either way, in both replicates (recomputed)", "how_it_was_run": "as §1"}
{"target": "TCF20 (UniProt Q9UGU0)", "log2 fold change": -0.063}
{"target": "TFAP4 (UniProt Q01664)", "log2 fold change": -0.069}
{"target": "TMEM167B (UniProt Q9NRX6)", "log2 fold change": -0.032}
{"target": "TPD52L2 isoform 3 (UniProt O43399)", "log2 fold change": 0.135}
{"target": "TENM4 (UniProt Q6N022)", "log2 fold change": 0.174}
{"target": "TASP1 (UniProt Q9H6P5)", "log2 fold change": 0.205}
{"target": "TUBB4A (UniProt P04350)", "log2 fold change": -0.03}
{"target": "TUBA4A (UniProt C9JQ00)", "log2 fold change": -0.225}
{"target": "TRPM4 (UniProt Q8TD43)", "log2 fold change": 0.114}
{"target": "TNIK isoform 5 (UniProt Q9UKE5)", "log2 fold change": -0.009}
{"target": "TFPT (UniProt P0C1Z6)", "log2 fold change": -0.078}
{"target": "TNFAIP3 (UniProt P21580)", "log2 fold change": 0.05}
{"target": "TMEM161B (UniProt Q8NDZ6)", "log2 fold change": -0.052}
{"target": "TM2D3 (UniProt Q9BRN9)", "log2 fold change": -0.003}
{"target": "TMSB4X (UniProt P62328)", "log2 fold change": 0.434}
{"target": "TUBB4A (UniProt M0QYM7)", "log2 fold change": -0.162}
{"target": "TLE3 isoform 5 (UniProt Q04726)", "log2 fold change": "-0.454 (active)"}
{"compound": "CC1=C2C(=CC=C1)N=C(N(C2=O)C3=CC=CC=C3C)CN4C=NC5=C(N=CN=C54)N", "assay": "log2 fold change, soluble protein after heating vs DMSO (PISA); higher = thermal stabilisation; K562 lysate, 10 uM; active = over 0.2 and 3.5 SD of the protein, either way, in both replicates (recomputed)", "how_it_was_run": "as §1"}
{"target": "TFAP4 (UniProt Q01664)", "log2 fold change": 0.012}
{"target": "TCF3 (UniProt X6REB3)", "log2 fold change": -0.031}
{"target": "TMEM167B (UniProt Q9NRX6)", "log2 fold change": 0.036}
{"target": "UBAP2L (UniProt F8W726)", "log2 fold change": -0.018}
{"target": "TPM3 isoform 3 (UniProt P06753)", "log2 fold change": -0.048}
{"target": "TNKS (UniProt O95271)", "log2 fold change": 0.023}
{"target": "TRAF7 (UniProt Q6Q0C0)", "log2 fold change": 0.007}
{"target": "TSPAN3 (UniProt O60637)", "log2 fold change": 0.174}
{"target": "TRIM3 (UniProt O75382)", "log2 fold change": 0.197}
{"target": "UBR4 isoform 4 (UniProt Q5T4S7)", "log2 fold change": -0.023}
{"target": "UBN1 (UniProt Q9NPG3)", "log2 fold change": 0.03}
{"target": "TMC1 (UniProt Q8TDI8)", "log2 fold change": 0.038}
{"target": "TMEM161B (UniProt Q8NDZ6)", "log2 fold change": -0.076}
{"target": "UCP2 (UniProt P55851)", "log2 fold change": -0.003}
{"target": "TEC (UniProt P42680)", "log2 fold change": 0.114}
{"target": "TFPI isoform 2 (UniProt P10646)", "log2 fold change": 0.048}
{"target": "TUBB4A (UniProt M0QYM7)", "log2 fold change": 0.016}
{"target": "UBIAD1 (UniProt Q9Y5Z9)", "log2 fold change": -0.025}
{"compound": "Cc1sc2c(c1C)C(c1ccc(Cl)cc1)=N[C@@H](CC(=O)OC(C)(C)C)c1nnc(C)n1-2", "assay": "log2 fold change, soluble protein after heating vs DMSO (PISA); higher = thermal stabilisation; K562 lysate, 10 uM; active = over 0.2 and 3.5 SD of the protein, either way, in both replicates (recomputed)", "how_it_was_run": "as §1"}
{"target": "TCF20 (UniProt Q9UGU0)", "log2 fold change": -0.263}
{"target": "TCF4 (UniProt P15884)", "log2 fold change": 0.047}
{"target": "TASP1 (UniProt Q9H6P5)", "log2 fold change": 0.059}
{"target": "TPM3 isoform 3 (UniProt P06753)", "log2 fold change": -0.041}
{"target": "TUBB4A (UniProt P04350)", "log2 fold change": 0.044}
{"target": "TNKS (UniProt O95271)", "log2 fold change": 0.039}
{"target": "TRAF7 (UniProt Q6Q0C0)", "log2 fold change": -0.005}
{"target": "TRPM4 (UniProt Q8TD43)", "log2 fold change": -0.042}
{"target": "TNIK isoform 5 (UniProt Q9UKE5)", "log2 fold change": -0.089}
{"target": "TFPT (UniProt P0C1Z6)", "log2 fold change": -0.052}
{"target": "TSPAN3 (UniProt O60637)", "log2 fold change": 0.006}
{"target": "UBR4 isoform 4 (UniProt Q5T4S7)", "log2 fold change": -0.284}
{"target": "U2AF1L5 (UniProt P0DN76)", "log2 fold change": 0.002}
{"target": "UBN1 (UniProt Q9NPG3)", "log2 fold change": -0.164}
{"target": "TGFBR1 isoform 2 (UniProt P36897)", "log2 fold change": -0.004}
{"target": "TNFAIP3 (UniProt P21580)", "log2 fold change": 0.033}
{"target": "TMEM154 (UniProt Q6P9G4)", "log2 fold change": -0.073}
{"target": "TEDC1 (UniProt Q86SX3)", "log2 fold change": 0.058}
{"target": "TLE3 (UniProt H0YL70)", "log2 fold change": -0.343}
{"target": "UBIAD1 (UniProt Q9Y5Z9)", "log2 fold change": -0.048}
{"target": "TLE3 isoform 5 (UniProt Q04726)", "log2 fold change": -0.069}
